Screening data from PubChem BioAssay.
DAX1 inh-1: inhibitors of DAX1 repression of SF-1 activated StAR promoter; HEK293T StAR-luciferase reporter, SF-1/DAX-1 repression relief; inhibition, % at 6.8 µM; actives 1.1% (n = 370,000); AID 652010;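 active = inhibition above the mean over all tested compounds plus 3 SD, cut at about 3.6% in these data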;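 also: 0% = DAX-1 cells with DMSO and 100% = cells lacking DAX-1 with DMSO; higher inhibition means more luminescence from relief of DAX-1 repression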
ssDAF12 agonist: activators of S. stercoralis DAF-12 nuclear receptor. HEK293 ssDAF-12/GRIP1 lit1-tk-luc reporter, luminescence; % of 3 µM dafachronic acid response. activation, % at 6.8 µM. actives 1% (n = 370,000);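 active = activation above the mean over all tested compounds plus 3 SD, cut at about 0.9% in these data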;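 also: 0% = DMSO-only wells and 100% = 3 µM delta7-dafachronic acid wells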
hcDAF-12 act: H. contortus DAF-12 activation, primary screen; HEK293 hcDAF-12 lit1-tk-luc reporter, luminescence; 0% DMSO, 100% Δ7-dafachronic acid; activation, % at 6.8 µM; actives 1.4% (n = 370,000);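 active = activation above the mean of all tested compounds plus 3 SD, cut at about 5.5% in these data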;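 also: 100% = response to 3 µM Δ7-dafachronic acid high control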
Rev-erbA mod: Rev-erb alpha (human) modulation | Rev-erbα–FITC-DNA binding, fluorescence polarization, 90 min | activity, % at 10 µM | actives 0.79% (n = 370,000) | AID 1259318;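 active = activity above about 14%, limit read from the data; passing the limit was not always enough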;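 also: 0% = DMSO wells with 35 nM protein and 100% = DMSO wells with 750 nM protein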
Target sequence (P20393 whole entry, looked up): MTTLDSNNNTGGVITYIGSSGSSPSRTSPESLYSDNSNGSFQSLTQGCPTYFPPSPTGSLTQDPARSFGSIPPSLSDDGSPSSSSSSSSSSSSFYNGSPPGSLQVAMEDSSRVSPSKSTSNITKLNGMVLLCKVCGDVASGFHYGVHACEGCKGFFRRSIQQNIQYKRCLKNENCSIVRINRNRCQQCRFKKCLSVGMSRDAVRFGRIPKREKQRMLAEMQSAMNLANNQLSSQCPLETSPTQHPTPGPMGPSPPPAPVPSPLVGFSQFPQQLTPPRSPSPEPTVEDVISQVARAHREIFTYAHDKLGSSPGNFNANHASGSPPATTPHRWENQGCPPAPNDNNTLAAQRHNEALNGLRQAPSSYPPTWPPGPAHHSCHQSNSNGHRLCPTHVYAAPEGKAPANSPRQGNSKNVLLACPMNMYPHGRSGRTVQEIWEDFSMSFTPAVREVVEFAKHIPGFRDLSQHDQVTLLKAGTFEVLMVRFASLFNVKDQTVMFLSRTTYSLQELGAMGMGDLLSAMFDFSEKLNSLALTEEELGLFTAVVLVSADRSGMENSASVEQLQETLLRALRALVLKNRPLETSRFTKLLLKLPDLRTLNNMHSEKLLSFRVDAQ
DAX1 inh-2: inhibitors of human orphan nuclear receptor DAX1 (NR0B1); actives 0.99% (n = 340,000); HEK293 Gal4-DAX1 luciferase reporter, luminescence; inhibition, % at 6.75 µM; P51843;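 active = inhibition above the mean over all tested compounds plus 3 SD, cut at about 4.2% in these data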;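 also: 0% = DAX1-transfected cells with DMSO and 100% = empty-vector control cells with DMSO; inhibition shows as a rise in luminescence from relieved DAX1 repression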
hgDAF-12 ag: agonists of H. glycines DAF-12 nuclear receptor; HEK293 GAL4-hgDAF12 UAS-luciferase reporter, agonist luminescence; normalized to butyrate control; actives 1.8% (n = 370,000); AID 687014; activation, % at 6.8 µM;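 active = activation above a cutoff set at the mean of all screened compounds plus 3 SD, cut at about 10% in these data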;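 also: 0% = DMSO wells and 100% = sodium butyrate wells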
* marks the source's active call; other numbers are inactive results; · = not tested or not shown. An excerpt weighted towards active compounds, which were near 4.8% of everything screened.

SMILES	DAX1 inh-1	ssDAF12 agonist	hcDAF-12 act	Rev-erbA mod	DAX1 inh-2	hgDAF-12 ag
c1ccc2c(c1)Cn1nnnc1-2	·	·	·	2	1	·
CCOC(=O)c1cc(C(=O)NCc2ccc(Cl)cc2Cl)nn1C	0	-2	-1	-4	2	2
COC(=O)[C@]12C[C@H](CC(=O)N3CCCCC3)C(=O)N(Cc3ccco3)C1=C[C@H](C1CCCC1)O[C@@H]2C	-1	-1	0	-3	·	3
Cc1ccc(NC(=O)c2cc(-c3ccc(F)cc3)on2)cc1C	0	-2	-2	-4	6.1*	1
O=C1C=C(O)c2c(O)cc(O)c(O)c2C1=O	0	-2	0	-30	5.2*	-2
COC(=O)c1cc2c(c3c4ccccc4n(S(C)(=O)=O)c13)C(=O)N(Cc1ccccc1)C2	-1	2.8*	2	4	·	3
O=C(NCCc1ccccc1)c1cccs1	3	1	3	2	1	11*
O=C(COC(=O)COc1ccc2ccccc2c1)NCC(F)(F)F	0	-1	5.6*	2	0	0
CCCCNC(=O)c1ccc2nc(CC)c(N(CC)CCN(C)C)n2c1	1	0.9*	0	-3	·	2
O=C1CCCCC1Sc1nnc(Nc2ccccc2)s1 (stereo not given)	2	-1	1	-5	4	11*
COCCNC(=O)CN(C(=O)CCC(=O)Nc1ccccn1)c1ccc(OC)cc1	0	-1	-2	-5	5.0*	3
Cc1onc(-c2ccc(Cl)cc2)c1-c1ccn(S(=O)(=O)c2cccc(Cl)c2)n1	-2	-2	0	15	·	3
O=C1OCC(CO)(CO)N=C1NNc1ccccc1[N+](=O)[O-]	0	-1	3	5	5.2*	3
Cc1ccc(S(=O)(=O)Nc2c(C(=O)O)[nH]c3ccccc23)cc1C	0	0	5.8*	2	0	2
O=C(CCCOc1ccccc1)Nc1nc2ccccc2[nH]1	2	-1	4	-1	3	12*
CC(C)(C)c1ccc(S(=O)(=O)N2CCC(c3cn4ccccc4n3)CC2)cc1	-1	0	-2	5	·	3
CC(=O)Nc1cccc(NC(C)=C(C#N)C#N)c1	0	-1	0	-7	-1	1
O=C1C2CC=C(Cl)CC2C(=O)N1CCc1c[nH]c2ccccc12 (stereo not given)	1	1.2*	4	-5	2	3
CC1=NN(C(N)=S)C(=O)C1N=Nc1cccc([N+](=O)[O-])c1 (stereo not given)	0	0	0	10	6.8*	-1
COC(=O)CN1CCN(C(=O)c2csc3ccccc23)CC1	1	-1	-2	2	·	1
C/C=C/c1ccc(OCC(=O)Nc2ccc(C(N)=O)cc2)c(OC)c1	0	1.1*	1	2	1	1
Cc1cc2cc(CN3C(=O)c4ccccc4C3=O)ccc2n1C	-1	0	6.1*	10	1	5
CCC1CCc2c(sc(NC(=O)c3ccoc3C)c2C(N)=O)C1 (stereo not given)	-1	-1	5.9*	10	-1	5
COc1cc2c(cc1OC)CN(C(=O)CSC1=NCCS1)CC2	-3	-1	0	2	0	-1
COc1ccc(-c2c(NC(=O)c3ccco3)n(-c3ccccc3)nc(C)c2=O)cc1	1	-1	1	3	4.8*	-1
SMILES	DAX1 inh-1	ssDAF12 agonist	hcDAF-12 act	Rev-erbA mod	DAX1 inh-2	hgDAF-12 ag
CC(=O)Nc1sc2c(c1-c1nc3ccccc3s1)CCCNC2	·	1	5	8	·	2
CC/C(=N/NC(=O)c1ccc(Br)o1)c1ccc(Cl)cc1	1	-1	2	1	1	12*
COC(=O)C1=C(C)N(C)C(=NCc2ccccc2)NC1c1ccc(F)cc1 (stereo not given)	0	0	0	-5	·	2
O=C(NC(=O)c1ccccc1)Nc1ccccc1	3	1.3*	6.2*	3	0	12*
CC1(C)OC(=O)C(=NNc2ccccc2)C(=O)O1	-1	0	-1	-4	0	-1
O=C(NCC(O)CN1CCOCC1)c1ccc([N+](=O)[O-])cc1 (stereo not given)	0	-1	-2	-2	6.2*	-3
COC(=O)c1ccc(CSc2nnnn2C)o1	0	-1	-1	-4	0	2
O=c1oc2ccccc2cc1-c1ccccc1	1	0	0	-5	6.0*	6
CC(OC(=O)/C(C#N)=C/c1ccco1)C(=O)N(C)c1ccccc1 (stereo not given)	-1	2.5*	1	-2	0	2
CC(=O)c1ccc(N=Nc2c(C)[nH][nH]c2=O)cc1	0	-1	0	15	5.5*	0
Nc1ccc(S(=O)(=O)N2CCCC2)cc1	1	-2	1	-3	6.0*	1
CCN1CCN(c2ccc(NC(=O)c3ccc(Br)o3)cc2)CC1	3.7*	1.1*	3	0	1	11*
Cc1ccc(CC2S/C(=N/N=C/c3ccco3)NC2=O)cc1 (stereo not given)	1	-1	1	-1	1	0
O=C(c1ccccc1)N1CCC2CCN(S(=O)(=O)c3ccccc3)CC21 (stereo not given)	-1	-1	-3	2	·	1
O=S1(=O)CC2c3ccc(F)cc3CN2CN1Cc1ccccc1 (stereo not given)	0	-1	2	-8	·	2
O=C1OC(Cc2ccccn2)C(O)=C1C1=NCCCCN1 (stereo not given)	2	-1	4	-2	5.3*	13*
COc1ccc(C(=O)OCCN(C)C2CN(Cc3cn(Cc4cccc(F)c4)nn3)S(=O)(=O)C2)cc1OC (stereo not given)	-1	-2	-1	0	·	0
O=C(NC1CC1)C1=C[C@@H](c2c[nH]c3ccccc23)C[C@@H](OCc2ccc(CO)cc2)O1	0	-1	2	2	1	11*
Cc1oc2ncnc(N)c2c1C	0	-1	0	3	0	0
COc1ccccc1NC(=O)Cn1nnc(-c2ccccc2NC(=O)c2cc3ccccc3oc2=O)n1	3	1	14*	7	2	7
